Holding throughout (test): DAPPL (digital affinity profiling via proximity ligation, sequencing); 10 mM Tris-HCl pH 7.5, 50 mM NaCl, 1 mM DTT, 4% glycerol, room temperature, 30 min; GST-TFs on glutathione beads, 16-mer random dsDNA library, 0.1% formaldehyde crosslink after washing; high values mean tight binding
Settings in all cases: protein: recombinant; tags: N-terminal GST; dsDNA, one strand shown

The target in one experiment is T1, ERF (Homo sapiens, UniProt P50548 1-548).
T1 sequence: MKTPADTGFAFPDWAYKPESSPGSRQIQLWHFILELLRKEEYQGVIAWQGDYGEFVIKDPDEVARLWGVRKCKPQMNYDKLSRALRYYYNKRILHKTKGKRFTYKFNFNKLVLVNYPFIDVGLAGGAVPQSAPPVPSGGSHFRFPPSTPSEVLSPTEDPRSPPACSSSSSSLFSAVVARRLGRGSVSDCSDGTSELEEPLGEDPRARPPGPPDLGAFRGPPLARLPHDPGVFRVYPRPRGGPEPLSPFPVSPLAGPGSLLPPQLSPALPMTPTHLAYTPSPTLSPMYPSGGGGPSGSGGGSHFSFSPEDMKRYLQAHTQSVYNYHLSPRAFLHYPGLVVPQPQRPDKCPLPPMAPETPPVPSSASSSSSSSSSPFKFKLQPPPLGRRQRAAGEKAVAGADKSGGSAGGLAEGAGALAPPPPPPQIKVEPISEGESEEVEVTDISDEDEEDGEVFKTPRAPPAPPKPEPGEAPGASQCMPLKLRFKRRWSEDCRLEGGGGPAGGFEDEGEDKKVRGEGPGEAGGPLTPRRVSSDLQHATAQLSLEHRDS
The method in brief: (§1)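 Pools were built from human transcription factors expressed in yeast as GST fusions, captured on glutathione beads and DNA-barcoded, along with a tag-only sample. Incubation with 200 nmole of a 16-mer random double-stranded DNA library lasted 30 min at room temperature in Tris/NaCl/DTT/glycerol buffer, and was followed by washing, 0.1% formaldehyde crosslinking, proximity ligation, PCR amplification and Illumina NextSeq500 sequencing. Binding signal is the quotient of each hexamer's read frequency for a factor and its frequency for the tag-only sample.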

A further experiment concerns the target T2, ETV3L (Homo sapiens, UniProt Q6ZN32 1-361).
T2 sequence: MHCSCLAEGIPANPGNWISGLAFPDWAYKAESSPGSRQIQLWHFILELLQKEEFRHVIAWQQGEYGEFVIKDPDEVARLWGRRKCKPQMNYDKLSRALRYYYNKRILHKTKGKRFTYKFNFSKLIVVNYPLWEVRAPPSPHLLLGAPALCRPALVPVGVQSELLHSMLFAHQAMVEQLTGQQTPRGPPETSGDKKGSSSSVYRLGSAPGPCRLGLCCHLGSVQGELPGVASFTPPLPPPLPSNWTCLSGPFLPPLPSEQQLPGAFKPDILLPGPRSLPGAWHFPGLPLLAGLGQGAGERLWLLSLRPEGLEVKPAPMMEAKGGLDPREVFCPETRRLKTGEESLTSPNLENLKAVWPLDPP
In a few lines: as §1

The next experiment has as its target T3, ETS2 (Homo sapiens, UniProt P15036 1-469).
T3 sequence: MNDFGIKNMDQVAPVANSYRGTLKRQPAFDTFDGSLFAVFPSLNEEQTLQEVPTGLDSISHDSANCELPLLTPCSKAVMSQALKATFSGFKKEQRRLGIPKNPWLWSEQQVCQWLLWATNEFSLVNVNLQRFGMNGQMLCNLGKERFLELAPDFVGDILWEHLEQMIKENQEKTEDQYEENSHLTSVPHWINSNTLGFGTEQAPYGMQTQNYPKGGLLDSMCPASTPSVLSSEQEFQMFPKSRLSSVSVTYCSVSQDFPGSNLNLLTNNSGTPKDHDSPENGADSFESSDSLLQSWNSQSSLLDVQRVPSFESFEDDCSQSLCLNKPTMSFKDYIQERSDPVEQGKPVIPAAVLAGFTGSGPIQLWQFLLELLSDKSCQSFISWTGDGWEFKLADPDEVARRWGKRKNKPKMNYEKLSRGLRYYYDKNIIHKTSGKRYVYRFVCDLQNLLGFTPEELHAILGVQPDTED
In a few lines:
as §1

A further experiment addresses T4, SPDEF (Homo sapiens, UniProt O95238 1-335).
T4 sequence: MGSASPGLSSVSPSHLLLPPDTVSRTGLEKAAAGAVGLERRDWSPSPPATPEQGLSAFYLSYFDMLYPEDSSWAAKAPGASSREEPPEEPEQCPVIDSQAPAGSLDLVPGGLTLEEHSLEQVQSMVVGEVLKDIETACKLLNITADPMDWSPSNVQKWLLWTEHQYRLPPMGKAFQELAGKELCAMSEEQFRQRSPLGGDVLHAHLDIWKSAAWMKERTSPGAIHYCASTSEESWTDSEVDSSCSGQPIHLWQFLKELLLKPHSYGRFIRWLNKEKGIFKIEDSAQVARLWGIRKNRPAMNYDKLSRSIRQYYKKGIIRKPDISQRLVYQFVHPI
In a few lines: as §1

The next experiment concerns the target T5, ETV7 (Homo sapiens, UniProt Q9Y603 1-341).
T5 sequence: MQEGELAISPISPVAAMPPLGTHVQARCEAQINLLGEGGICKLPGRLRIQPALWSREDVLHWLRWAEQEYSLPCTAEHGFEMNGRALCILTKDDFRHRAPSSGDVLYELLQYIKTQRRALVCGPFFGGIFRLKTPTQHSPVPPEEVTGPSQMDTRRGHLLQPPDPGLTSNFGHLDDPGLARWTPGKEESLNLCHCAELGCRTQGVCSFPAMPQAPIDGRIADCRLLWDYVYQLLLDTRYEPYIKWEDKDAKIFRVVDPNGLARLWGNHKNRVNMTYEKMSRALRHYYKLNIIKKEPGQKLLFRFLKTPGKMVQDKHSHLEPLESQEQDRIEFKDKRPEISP
In a few lines:
as §1

For a further experiment, the target named is T6, ELF5 (Homo sapiens, UniProt Q9UKW6-2 1-255).
T6 sequence: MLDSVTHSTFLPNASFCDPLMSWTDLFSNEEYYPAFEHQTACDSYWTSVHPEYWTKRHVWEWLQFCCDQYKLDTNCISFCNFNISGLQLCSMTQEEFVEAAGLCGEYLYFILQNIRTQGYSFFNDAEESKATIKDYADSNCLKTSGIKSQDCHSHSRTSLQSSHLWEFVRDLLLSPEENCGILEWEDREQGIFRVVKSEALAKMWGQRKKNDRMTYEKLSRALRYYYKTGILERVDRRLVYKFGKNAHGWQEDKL
The method in brief:
as §1

For a further experiment, the target named is T7, ETV3 (Homo sapiens, UniProt P41162-2 1-143).
T7 sequence: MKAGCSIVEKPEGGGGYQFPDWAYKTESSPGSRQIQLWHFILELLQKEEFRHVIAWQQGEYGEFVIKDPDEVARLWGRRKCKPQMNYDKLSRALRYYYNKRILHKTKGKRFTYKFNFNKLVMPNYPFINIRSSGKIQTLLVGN
The method in brief: as §1

The next experiment concerns the target ETV6 (Homo sapiens, UniProt P41212 1-452). In a few lines: as §1

Sequence of ETV6 (P41212 whole entry): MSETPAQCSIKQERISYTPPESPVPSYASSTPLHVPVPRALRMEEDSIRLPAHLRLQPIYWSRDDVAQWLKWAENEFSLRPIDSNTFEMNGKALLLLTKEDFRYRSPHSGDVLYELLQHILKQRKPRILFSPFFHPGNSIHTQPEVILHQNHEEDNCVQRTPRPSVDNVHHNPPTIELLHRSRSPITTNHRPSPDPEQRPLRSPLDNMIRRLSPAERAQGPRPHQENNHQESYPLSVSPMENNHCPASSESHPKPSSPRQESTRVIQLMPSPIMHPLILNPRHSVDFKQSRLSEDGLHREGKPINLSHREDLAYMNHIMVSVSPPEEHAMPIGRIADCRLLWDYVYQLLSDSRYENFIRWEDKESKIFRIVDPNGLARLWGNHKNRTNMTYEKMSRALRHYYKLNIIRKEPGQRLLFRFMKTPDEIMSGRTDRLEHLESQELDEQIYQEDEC

Consider CATCTG, for which the binding signal in the experiment with ERF was 1.35 fold enrichment (6-mer frequency, TF over GST control); with ETV3L, 1.23 fold enrichment (6-mer frequency, TF over GST control); with ETS2, 1.24 fold enrichment (6-mer frequency, TF over GST control); in the experiment with SPDEF it was 1.23 fold enrichment (6-mer frequency, TF over GST control); in the experiment with ETV7, 1.33 fold enrichment (6-mer frequency, TF over GST control); in the experiment with ELF5, 1.23 fold enrichment (6-mer frequency, TF over GST control). The binding signal is 1.17 fold enrichment (6-mer frequency, TF over GST control) in the experiment with ETV3 and 1.11 fold enrichment (6-mer frequency, TF over GST control) with ETV6.
Regarding GGTACT, the binding signal in the experiment with ERF is 1.38 fold enrichment (6-mer frequency, TF over GST control); with ETV3L, 1.3 fold enrichment (6-mer frequency, TF over GST control); with ETS2, 1.31 fold enrichment (6-mer frequency, TF over GST control); in the experiment with SPDEF, 1.31 fold enrichment (6-mer frequency, TF over GST control); with ETV7, 1.2 fold enrichment (6-mer frequency, TF over GST control); with ELF5, 1.28 fold enrichment (6-mer frequency, TF over GST control). The binding signal was 1.24 fold enrichment (6-mer frequency, TF over GST control) in the experiment with ETV3 and 1.16 fold enrichment (6-mer frequency, TF over GST control) with ETV6.
Consider CTTTCA, for which the binding signal with ERF is 1.44 fold enrichment (6-mer frequency, TF over GST control); in the experiment with ETV3L it was 1.38 fold enrichment (6-mer frequency, TF over GST control); with ETS2 it was 1.31 fold enrichment (6-mer frequency, TF over GST control); with SPDEF, 1.26 fold enrichment (6-mer frequency, TF over GST control); with ETV7 it was 1.33 fold enrichment (6-mer frequency, TF over GST control); with ELF5 it was 1.4 fold enrichment (6-mer frequency, TF over GST control). Moreover, the binding signal was 1.39 fold enrichment (6-mer frequency, TF over GST control) in the experiment with ETV3 and 1.24 fold enrichment (6-mer frequency, TF over GST control) with ETV6.
As to TACGTT, the binding signal was 1.3 fold enrichment (6-mer frequency, TF over GST control) with ERF; 1.32 fold enrichment (6-mer frequency, TF over GST control) with ETV3L; 1.21 fold enrichment (6-mer frequency, TF over GST control) in the experiment with ETS2; 1.22 fold enrichment (6-mer frequency, TF over GST control) in the experiment with SPDEF; 1.34 fold enrichment (6-mer frequency, TF over GST control) in the experiment with ETV7; 1.27 fold enrichment (6-mer frequency, TF over GST control) with ELF5. For the same sequence, the binding signal with ETV3 was 1.27 fold enrichment (6-mer frequency, TF over GST control); with ETV6, 1.38 fold enrichment (6-mer frequency, TF over GST control).
For the sequence CCGAGC, the binding signal is 1.17 fold enrichment (6-mer frequency, TF over GST control) with ERF; 1.1 fold enrichment (6-mer frequency, TF over GST control) with ETV3L; 1.17 fold enrichment (6-mer frequency, TF over GST control) with ETS2; 1.06 fold enrichment (6-mer frequency, TF over GST control) with SPDEF; 1.15 fold enrichment (6-mer frequency, TF over GST control) with ETV7; 1.12 fold enrichment (6-mer frequency, TF over GST control) in the experiment with ELF5. The binding signal with ETV3 is 1.04 fold enrichment (6-mer frequency, TF over GST control); with ETV6, 1.13 fold enrichment (6-mer frequency, TF over GST control).
ATGGGT: the binding signal with ERF was 1.36 fold enrichment (6-mer frequency, TF over GST control); with ETV3L it was 1.27 fold enrichment (6-mer frequency, TF over GST control); with ETS2, 1.37 fold enrichment (6-mer frequency, TF over GST control); in the experiment with SPDEF it was 1.42 fold enrichment (6-mer frequency, TF over GST control); with ETV7, 1.41 fold enrichment (6-mer frequency, TF over GST control); with ELF5, 1.34 fold enrichment (6-mer frequency, TF over GST control). Besides, the binding signal in the experiment with ETV3 was 1.3 fold enrichment (6-mer frequency, TF over GST control); with ETV6 it was 1.33 fold enrichment (6-mer frequency, TF over GST control).
Consider GCACCC, for which the binding signal was 1.21 fold enrichment (6-mer frequency, TF over GST control) with ERF; 1.23 fold enrichment (6-mer frequency, TF over GST control) in the experiment with ETV3L; 1.16 fold enrichment (6-mer frequency, TF over GST control) in the experiment with ETS2; 1.17 fold enrichment (6-mer frequency, TF over GST control) with SPDEF; 1.12 fold enrichment (6-mer frequency, TF over GST control) with ETV7; 1.17 fold enrichment (6-mer frequency, TF over GST control) with ELF5. The binding signal with ETV3 was 1.24 fold enrichment (6-mer frequency, TF over GST control); with ETV6 it was 1.09 fold enrichment (6-mer frequency, TF over GST control).
